# Experimental data taken from PubChem BioAssay.
# Calls of active or inactive are those of the source.
# Tests used:
# [1] = binders of probe aFSTL3 on microarray, primary screen, stem cell growth factor project, biochemical, small-molecule microarray, fluorescence 635/667 (AID 1064); conditions: higher = more signal;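 further: measures binding of the biotinylated anti-FSTL3 antibody to printed compounds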
# [2] = binders from COS7 lysate, DM2A8 probe, primary screen, torsin A project, cell lysate, small-molecule microarray, fluorescence 635/667 (AID 1065); conditions: higher = more signal, COS7 lysate expressing mutant human TOR1A
# [3] = binders of probe aFGF2 on microarray, primary screen, stem cell growth factor project, biochemical, small-molecule microarray, fluorescence 635/667 (AID 1067); conditions: higher = more signal;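 further: measures binding of biotinylated aFGF2 protein to printed compounds on slides; z-score merges feature fluorescence and signal-to-noise across triplicate slides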
# [4] = binders of probe aFGF10 on microarray, primary screen, stem cell growth factor project, biochemical, small-molecule microarray, fluorescence 635/667 (AID 1071); conditions: higher = more signal;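 further: score merges 667 nm spot intensity and signal to noise from triplicate slides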
# [5] = target: Neurogenic locus notch homolog protein 2 (Homo sapiens) (UniProt Q04721); test: Notch2 binders on small-molecule microarrays, primary screen, biochemical, small-molecule microarray, 635 nm fluorescence, stem cell growth factors (AID 1073); conditions: Notch2 binding, higher = more signal
# Chain of Neurogenic locus notch homolog protein 2 (Homo sapiens) (Q04721 whole entry, looked up, canonical isoform): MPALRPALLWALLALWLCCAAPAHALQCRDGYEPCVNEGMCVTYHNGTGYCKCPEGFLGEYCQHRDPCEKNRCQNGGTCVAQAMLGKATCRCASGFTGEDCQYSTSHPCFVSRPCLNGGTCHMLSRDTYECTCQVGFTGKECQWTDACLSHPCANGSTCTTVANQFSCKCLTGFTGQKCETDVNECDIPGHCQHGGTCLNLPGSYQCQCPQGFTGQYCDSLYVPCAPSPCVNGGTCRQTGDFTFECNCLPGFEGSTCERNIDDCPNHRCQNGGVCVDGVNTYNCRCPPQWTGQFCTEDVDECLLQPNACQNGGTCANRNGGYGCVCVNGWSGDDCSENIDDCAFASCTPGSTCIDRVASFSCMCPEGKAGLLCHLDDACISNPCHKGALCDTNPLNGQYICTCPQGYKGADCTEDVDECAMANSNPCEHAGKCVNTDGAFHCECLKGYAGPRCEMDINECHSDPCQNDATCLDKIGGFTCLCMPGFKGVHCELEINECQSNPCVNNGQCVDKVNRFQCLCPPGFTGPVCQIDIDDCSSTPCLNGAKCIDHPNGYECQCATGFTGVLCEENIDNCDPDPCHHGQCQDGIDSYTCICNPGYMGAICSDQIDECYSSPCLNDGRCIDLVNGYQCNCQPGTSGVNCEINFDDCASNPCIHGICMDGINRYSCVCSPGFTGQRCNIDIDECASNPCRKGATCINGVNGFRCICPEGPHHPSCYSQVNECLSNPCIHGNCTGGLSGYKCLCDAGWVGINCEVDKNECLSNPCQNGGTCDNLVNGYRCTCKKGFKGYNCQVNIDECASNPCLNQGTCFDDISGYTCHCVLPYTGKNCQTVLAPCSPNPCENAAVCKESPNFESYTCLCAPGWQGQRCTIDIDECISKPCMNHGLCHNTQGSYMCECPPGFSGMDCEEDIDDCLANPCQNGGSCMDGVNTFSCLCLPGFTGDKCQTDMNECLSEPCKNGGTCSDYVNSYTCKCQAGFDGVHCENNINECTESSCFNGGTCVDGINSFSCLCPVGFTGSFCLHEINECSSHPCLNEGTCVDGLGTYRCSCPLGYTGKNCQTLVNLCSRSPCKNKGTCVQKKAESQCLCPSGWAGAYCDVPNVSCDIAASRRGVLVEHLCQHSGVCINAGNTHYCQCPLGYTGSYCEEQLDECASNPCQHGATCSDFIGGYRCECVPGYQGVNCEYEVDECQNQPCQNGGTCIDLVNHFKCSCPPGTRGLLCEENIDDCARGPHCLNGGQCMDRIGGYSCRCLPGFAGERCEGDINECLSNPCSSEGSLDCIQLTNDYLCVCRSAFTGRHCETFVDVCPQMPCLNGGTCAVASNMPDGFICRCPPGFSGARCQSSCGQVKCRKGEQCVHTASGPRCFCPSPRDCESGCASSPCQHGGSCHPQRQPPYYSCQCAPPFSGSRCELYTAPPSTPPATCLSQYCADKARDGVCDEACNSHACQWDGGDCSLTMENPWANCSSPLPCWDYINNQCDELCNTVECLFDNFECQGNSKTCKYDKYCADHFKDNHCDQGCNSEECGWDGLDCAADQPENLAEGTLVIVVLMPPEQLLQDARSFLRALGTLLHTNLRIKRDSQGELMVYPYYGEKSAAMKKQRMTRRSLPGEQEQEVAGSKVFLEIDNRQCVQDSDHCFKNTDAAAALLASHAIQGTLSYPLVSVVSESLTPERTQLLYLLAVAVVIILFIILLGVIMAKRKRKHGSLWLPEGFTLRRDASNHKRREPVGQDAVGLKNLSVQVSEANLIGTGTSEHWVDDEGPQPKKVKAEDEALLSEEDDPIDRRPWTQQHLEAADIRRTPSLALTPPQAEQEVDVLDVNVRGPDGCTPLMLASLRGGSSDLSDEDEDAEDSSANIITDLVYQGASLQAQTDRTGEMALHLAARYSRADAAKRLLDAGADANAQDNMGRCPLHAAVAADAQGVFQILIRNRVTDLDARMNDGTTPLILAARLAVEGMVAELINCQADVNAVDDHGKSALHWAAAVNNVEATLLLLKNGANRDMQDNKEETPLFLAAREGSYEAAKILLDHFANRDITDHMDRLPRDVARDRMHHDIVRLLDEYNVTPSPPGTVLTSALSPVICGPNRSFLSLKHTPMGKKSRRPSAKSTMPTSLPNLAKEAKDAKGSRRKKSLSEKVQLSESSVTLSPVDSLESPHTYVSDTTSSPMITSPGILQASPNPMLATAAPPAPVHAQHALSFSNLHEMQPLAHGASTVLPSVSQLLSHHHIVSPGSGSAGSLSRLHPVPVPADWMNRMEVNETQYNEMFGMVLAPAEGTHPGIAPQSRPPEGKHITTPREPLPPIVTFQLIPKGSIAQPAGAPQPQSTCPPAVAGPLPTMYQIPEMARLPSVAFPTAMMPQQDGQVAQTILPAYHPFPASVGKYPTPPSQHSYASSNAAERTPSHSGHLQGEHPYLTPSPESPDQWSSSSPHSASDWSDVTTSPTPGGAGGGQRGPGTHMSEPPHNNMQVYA
# [6] = target: Pro-neuregulin-1, membrane-bound isoform (Homo sapiens) (UniProt Q02297); test: NRG1 binders on small-molecule microarrays, primary screen, psychiatric disease protein project, biochemical, small-molecule microarray, fluorescence 635/667 (AID 1075); conditions: NRG1 binding, 635 nm fluorescence, higher = more signal;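 further: score combines 667 nm spot fluorescence with signal to noise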
# [7] = tested on: Neuregulin-1 EGF-like domain; test: binders of neuregulin-1 EGF-like domain, primary screen, biochemical, small-molecule microarray, 635 nm fluorescence (AID 1081); conditions: small-molecule microarray binding, higher = more signal;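 further: binding of the protein to compounds printed on small-molecule microarray slides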
# [8] = FRG1 promoter luciferase signal modulators, primary screen, FRG1 inhibition for FSHD, cell-based, C2C12 myotubes, firefly/Renilla luciferase, luminescence (AID 1084); conditions: higher = more signal, called active from +8 up or from −8 down
# [9] = binders of probe aFST on microarray, primary screen, stem cell growth factor project, biochemical, small-molecule microarray, fluorescence 635/667 (AID 1086); conditions: higher = more signal;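 further: score merges 667 nm fluorescence with signal-to-noise of each printed compound spot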
# [10] = binders of probe aHhip on microarray, primary screen, stem cell growth factor project, biochemical, small-molecule microarray, fluorescence 635/667 (AID 1087); conditions: higher = more signal;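 further: score merges spot fluorescence at 667nm with spot signal to noise ratio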
# [11] = tested on: PRMT1 (protein arginine N-methyltransferase 1); test: PRMT1 binders on small-molecule microarrays, primary screen, biochemical, small-molecule microarray, 635 nm fluorescence (AID 1088); conditions: small-molecule microarray binding, higher = more signal;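 further: binding of Prmt1 protein to compounds spotted on small-molecule microarray slides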
# [12] = yeast growth modulation, basal conditions, primary screen, YJM789 clinical isolate, OD600, 24 h (AID 1089);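 further: growth of clinical yeast isolate S. cerevisiae YJM 789 seeded 1000 cells per well; test concentration not given here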; conditions: S. cerevisiae YJM789 growth, higher = more signal, called active from +8 up or from −8 down
# [13] = fission yeast growth modulation, primary screen, strain 972, OD600, 24 h, no modulator (AID 1090);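 further: basal condition with compound alone and no growth modifier present; test concentration not given here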; conditions: S. pombe 972 growth, higher = more signal, called active from +8 up or from −8 down
# [14] = S. cerevisiae growth modulation with rapamycin, primary screen, strain BY4716, OD600, 96 h (AID 1091); conditions: higher = more signal, called active from +8 up or from −8 down; further: test concentration not given here
# [15] = target: Torsin-1A-interacting protein 2 (Homo sapiens) (UniProt Q8NFQ8); test: LULL1 binders on small-molecule microarray, primary screen, cell lysate, human LULL1 lysate, 635/667 nm fluorescence (AID 1092); conditions: hLULL1 lysate binding, 635 nm fluorescence, higher = more signal;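 further: probe is lysate of COS7 cells overexpressing human LULL1; score merges per-feature 667 nm fluorescence with signal-to-noise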
# [16] = E. coli growth modulation, two-sided OD650, primary screen, E. coli filamentation project, strain DRC41, 24 h (AID 1093); conditions: OD650, 24 h, higher = more signal, called active from +8 up or from −8 down;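 further: MC1000 strain lacking acrAB efflux and sulA so SOS filamentation is blocked; test concentration not given here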
# [17] = small-molecule microarray binders of probe aLefty2, primary screen, biochemical, biotinylated probe, 635/667 nm fluorescence (AID 1094); conditions: higher = more signal;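 further: score merges spot fluorescence near 667 nm with spot signal-to-noise ratio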
# [18] = tested on: Noggin (protein binding on small-molecule microarray); test: Noggin binders on small-molecule microarray, primary screen, biochemical, 635/667 nm fluorescence (AID 1095); conditions: 635 nm fluorescence, higher = more signal;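 further: score merges 667 nm feature fluorescence with signal to noise over triplicate slides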
# [19] = target: Neurogenic locus notch homolog protein 3 (Homo sapiens) (UniProt Q9UM47); test: NOTCH3 binders on small-molecule microarray, primary screen, biochemical, 635/667 nm fluorescence (AID 1096); conditions: NOTCH3 binding, 635 nm fluorescence, higher = more signal
# Chain of Neurogenic locus notch homolog protein 3 (Homo sapiens) (Q9UM47 whole entry, looked up): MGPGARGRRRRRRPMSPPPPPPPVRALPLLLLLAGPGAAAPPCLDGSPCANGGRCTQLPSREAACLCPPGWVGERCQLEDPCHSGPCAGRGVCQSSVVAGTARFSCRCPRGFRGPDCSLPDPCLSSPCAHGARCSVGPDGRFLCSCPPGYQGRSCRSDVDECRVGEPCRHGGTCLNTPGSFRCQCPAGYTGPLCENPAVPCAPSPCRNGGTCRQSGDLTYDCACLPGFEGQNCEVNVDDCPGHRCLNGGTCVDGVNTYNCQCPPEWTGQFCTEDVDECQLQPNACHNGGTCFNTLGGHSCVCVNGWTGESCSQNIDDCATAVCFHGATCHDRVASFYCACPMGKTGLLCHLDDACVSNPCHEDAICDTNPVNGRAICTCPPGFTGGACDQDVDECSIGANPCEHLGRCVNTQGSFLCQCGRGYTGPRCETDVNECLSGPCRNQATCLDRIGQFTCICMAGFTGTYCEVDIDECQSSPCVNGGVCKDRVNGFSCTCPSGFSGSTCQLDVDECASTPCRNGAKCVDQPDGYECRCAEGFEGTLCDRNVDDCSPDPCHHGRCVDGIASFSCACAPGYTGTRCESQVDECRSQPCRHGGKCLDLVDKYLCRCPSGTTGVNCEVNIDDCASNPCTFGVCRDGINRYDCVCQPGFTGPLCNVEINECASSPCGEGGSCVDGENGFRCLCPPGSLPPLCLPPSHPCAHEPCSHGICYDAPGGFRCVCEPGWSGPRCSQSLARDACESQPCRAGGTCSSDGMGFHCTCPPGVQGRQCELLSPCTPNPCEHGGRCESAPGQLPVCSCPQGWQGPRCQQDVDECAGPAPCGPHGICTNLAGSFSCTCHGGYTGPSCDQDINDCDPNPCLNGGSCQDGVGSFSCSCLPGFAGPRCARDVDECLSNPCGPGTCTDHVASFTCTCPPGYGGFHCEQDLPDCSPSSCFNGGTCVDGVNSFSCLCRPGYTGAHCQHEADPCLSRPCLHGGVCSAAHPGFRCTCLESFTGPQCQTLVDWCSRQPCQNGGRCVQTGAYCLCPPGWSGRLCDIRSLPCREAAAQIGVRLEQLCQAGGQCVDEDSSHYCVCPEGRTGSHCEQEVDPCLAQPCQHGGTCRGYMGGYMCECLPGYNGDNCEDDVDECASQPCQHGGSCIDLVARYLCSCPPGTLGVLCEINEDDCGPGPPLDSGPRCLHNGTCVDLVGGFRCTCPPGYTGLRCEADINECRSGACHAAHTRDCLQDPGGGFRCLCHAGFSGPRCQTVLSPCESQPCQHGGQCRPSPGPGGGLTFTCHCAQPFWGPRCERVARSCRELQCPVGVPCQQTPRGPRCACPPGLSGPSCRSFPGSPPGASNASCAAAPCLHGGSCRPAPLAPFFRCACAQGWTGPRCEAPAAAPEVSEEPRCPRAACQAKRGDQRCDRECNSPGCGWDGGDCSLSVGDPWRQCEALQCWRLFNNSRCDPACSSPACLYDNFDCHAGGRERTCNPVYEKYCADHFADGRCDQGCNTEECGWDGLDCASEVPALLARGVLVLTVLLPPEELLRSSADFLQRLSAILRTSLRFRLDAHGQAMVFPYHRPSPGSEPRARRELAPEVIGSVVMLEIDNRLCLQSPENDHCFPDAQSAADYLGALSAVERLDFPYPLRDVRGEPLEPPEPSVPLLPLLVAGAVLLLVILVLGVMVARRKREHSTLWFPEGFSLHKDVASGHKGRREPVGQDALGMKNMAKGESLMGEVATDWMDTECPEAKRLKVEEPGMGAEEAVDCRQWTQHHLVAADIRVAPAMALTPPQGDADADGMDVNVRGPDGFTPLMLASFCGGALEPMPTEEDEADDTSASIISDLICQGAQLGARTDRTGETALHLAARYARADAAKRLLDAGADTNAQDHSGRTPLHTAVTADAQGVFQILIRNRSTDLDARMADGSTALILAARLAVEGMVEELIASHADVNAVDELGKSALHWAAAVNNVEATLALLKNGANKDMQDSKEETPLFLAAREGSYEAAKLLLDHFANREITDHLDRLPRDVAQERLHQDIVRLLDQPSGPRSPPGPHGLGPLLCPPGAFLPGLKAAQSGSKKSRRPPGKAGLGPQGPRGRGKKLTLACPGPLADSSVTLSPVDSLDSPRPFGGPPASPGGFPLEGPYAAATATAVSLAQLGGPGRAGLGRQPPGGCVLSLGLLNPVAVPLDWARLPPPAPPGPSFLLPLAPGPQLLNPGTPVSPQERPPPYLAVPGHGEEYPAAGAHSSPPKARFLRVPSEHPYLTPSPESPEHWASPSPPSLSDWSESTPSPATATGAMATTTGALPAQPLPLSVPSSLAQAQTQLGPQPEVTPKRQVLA
# [20] = small-molecule microarray binders of probe aEGFR, primary screen, biochemical, biotinylated probe, 635/667 nm fluorescence (AID 1097); conditions: higher = more signal;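 further: probe is a biotinylated anti-EGFR antibody binding compounds printed on slides; score combines fluorescence near 667 nm and signal to noise of each spot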
Structure (SMILES),composite z-score [1],composite z-score [2],composite z-score [3],composite z-score [4],composite z-score [5],composite z-score [6],composite z-score [7],z-score [8],composite z-score [9],composite z-score [10],composite z-score [11],z-score [12],z-score [13],z-score [14],composite z-score [15],z-score [16],composite z-score [17],composite z-score [18],composite z-score [19],composite z-score [20]
COc1cc2c(cc1OC)CN(C(=O)[C@@H]1[C@H]3C(=O)O[C@H](c4ccccc4)[C@H](c4ccccc4)N3[C@H](c3ccccc3OCCO)[C@@]13C(=O)Nc1ccc(C#CC4(O)CCCCCC4)cc13)CC2,-0.0079,0.955,-0.0573,0.201,0.463,0.935,1.2,-0.066 (inactive),-0.0613,-0.123,1.54,2.74 (inactive),0.563 (inactive),5.14 (inactive),2.09,2.26 (inactive),0,0.56,0.896,-0.0357
CCCC[C@@H]1C[C@H]1[C@@H](NC(=O)c1cccnc1)c1ccc(-c2ccccc2)cc1,0.684,-0.242,-0.124,-0.522,-1.71,-0.401,-0.655,-0.781 (inactive),-1.23,-0.0074,-0.537,-1.27 (inactive),-15.7 (active),-2.6 (inactive),-0.795,-0.919 (inactive),0.009,1.01,-0.476,-0.345
CN(C)C(=O)[C@]1(CCC(=O)OC(C)(C)C)N=C(c2ccc(OCCCO)cc2)O[C@@H]1c1ccccc1,-0.175,0.527,-0.016,0.776,1.3,1.91,1.4,0.788 (inactive),0.268,-0.0645,0.637,0.182 (inactive),-0.993 (inactive),-0.273 (inactive),3.56,1.27 (inactive),0.0601,-0.674,-0.301,0.625
CCOC(=O)[C@@H]1[C@@H]2C(=O)N(CC)C(=O)[C@@H]2C[C@@H]1Sc1ccccc1,-0.528,1.04,0.0308,0.712,1.39,0.354,1.33,-1.02 (inactive),0.731,-0.226,0.814,-0.624 (inactive),0.792 (inactive),2.66 (inactive),1.69,0.0399 (inactive),-0.0632,-0.132,0.722,0.113
C[C@]1(C(=O)O)c2ccccc2C(=O)N(Cc2ccccc2)[C@H]1c1ccc(CO)cc1,1.63,-0.646,-0.116,-1.03,-1.24,0.869,0.521,-0.319 (inactive),-0.42,-0.164,-1.68,1.09 (inactive),0.468 (inactive),1.37 (inactive),-0.884,0.651 (inactive),0.119,-1.51,-1.9,-0.288
Cc1ccc(S[C@]2(C(=O)NC(C)C)CC(=O)N(C3Cc4ccccc4C3)[C@@H]2c2ccc(CO)cc2I)cc1,0.125,-0.869,-0.216,-0.667,-0.853,1.06,0.381,-1.85 (inactive),-0.654,-0.858,0.871,-0.801 (inactive),-2.68 (inactive),-0.0369 (inactive),3.32,0.733 (inactive),-0.0131,-0.0975,-0.505,-0.37
C=CCN1Cc2ccccc2C[C@@]2(N=C(c3ccc(OCCCO)cc3)O[C@H]2c2ccccc2)C1=O,0.633,0.604,0.0109,-0.364,1.09,1.04,1.29,-1.32 (inactive),0.383,0.297,1.55,-4.69 (inactive),-11.1 (active),4.42 (inactive),3.13,0.55 (inactive),-0.051,1.04,0.968,0.0047
C[N+](C)(C)CCCC[C@@H]1NC(=O)[C@@H]2C[C@H](C(=O)O)[C@H](c3ccc(O)cc3)N2C1=O,1.26,-0.752,-0.119,-0.695,-1.77,-0.0673,-0.118,0.0902 (inactive),-0.639,-0.137,-0.701,0.151 (inactive),0.229 (inactive),-1.27 (inactive),-0.972,0.0772 (inactive),-0.0943,-0.342,-0.694,-0.269
Cc1ccc(S[C@]2(C(=O)NC(C)C)CC(=O)N(Cc3ccccc3C(F)(F)F)[C@@H]2c2ccc(CO)cc2I)cc1,1.01,-0.685,-0.0924,-0.545,-1.67,1.91,1.17,-0.62 (inactive),-0.415,-0.274,1.13,-2.32 (inactive),-4.49 (inactive),1.18 (inactive),0.515,-1.73 (inactive),0.0844,-0.76,-0.669,-0.283
Cc1ccc(S[C@]2(C(=O)NC3CC3)CC(=O)N(Cc3ccccc3Cl)[C@@H]2c2ccc(CO)cc2I)cc1,0.29,0.132,-0.106,0.171,0.0538,1.72,1.24,-2.19 (inactive),-0.0129,-0.123,1.54,-0.362 (inactive),-1.83 (inactive),0.67 (inactive),3.22,0.481 (inactive),0.0448,1.34,0.304,-0.0238
O=C1C2C=CC(C(O)c3cc(C(F)(F)F)cc(C(F)(F)F)c3)N(Nc3ccc([N+](=O)[O-])cc3)C2C(=O)N1c1ccccc1 (stereo not given),-0.25,0.466,0.0678,0.94,1.67,1.86,1.17,0.0404 (inactive),0.598,-0.166,1.54,0.527 (inactive),1.15 (inactive),33.4 (active),3.47,-1.57 (inactive),-0.0229,0.411,1.02,0.0149
CCCCN1CC=CC23O[C@@H]4C=CCOC(=O)[C@@H]4[C@H]2C(=O)N(C(C)CO)[C@@H]3C1=O (stereo not given in full),0.762,-0.665,-0.187,-0.174,-1.03,1.7,0.745,1.66 (inactive),-0.0725,-0.189,-1.57,-0.543 (inactive),-1.22 (inactive),-0.557 (inactive),-0.449,-0.479 (inactive),-0.205,-0.929,-1.25,-0.216
C#CCNC(=O)[C@H](Cc1ccccc1)NC(=O)[C@@H](N=[N+]=[N-])C(C)C,-0.57,-0.003,-0.0894,0.334,1.04,0.452,1.08,0.171 (inactive),0.16,-0.409,0.911,-0.611 (inactive),0.139 (inactive),-0.229 (inactive),1.57,0.35 (inactive),-0.116,0.434,0.5,-0.071
NC(N)=NCc1cn(CCc2c[nH]c3ccccc23)nn1,-0.711,0.348,-0.121,0.536,0.348,0.499,0.992,0.512 (inactive),0.225,0.132,0.974,-0.289 (inactive),-0.002 (inactive),-1.38 (inactive),1.01,-0.979 (inactive),-0.166,1.36,0.646,0.128
COc1cc2c(cc1O)C(C)N(Cc1cc3c(cc1Br)OCO3)CC2 (stereo not given),0.731,-0.192,-0.0951,0.0663,0.511,0.53,1.5,0.0288 (inactive),-0.175,0.0749,-0.285,0.406 (inactive),-10.1 (active),-1.35 (inactive),0.169,-0.471 (inactive),0,-1.03,-0.53,-0.0594
C=C(C(=O)CC[C@H](OC(C)=O)c1cccc(OCCO)c1)C(C)C,0.125,-0.152,-0.189,-0.582,-0.739,0.007,-0.526,0.422 (inactive),-0.675,-0.0994,0.385,0.574 (inactive),-0.299 (inactive),-0.0905 (inactive),0.355,1.04 (inactive),-0.121,-0.621,-0.594,-0.113
O=C1O[C@H](c2ccccc2)[C@H](c2ccccc2)N2[C@H]1[C@@H](C(=O)O)[C@]1(C(=O)Nc3ccccc31)[C@H]2c1ccc(O)cc1,1.17,-0.122,-0.113,0.338,-0.844,1.85,0.771,1.28 (inactive),-0.388,-0.24,0.548,1.34 (inactive),0.278 (inactive),0.3 (inactive),1.87,-0.423 (inactive),-0.166,-0.317,-0.188,-0.257
CCOC(=O)C[C@H]1[C@H](OC(=O)c2ccccc2-c2ccccc2)[C@@H](NC(=O)c2ccc3ccccc3n2)c2cc(OCCCO)ccc2N1C(=O)c1ccc2ccccc2n1,-0.348,0.749,-0.074,0.304,0.607,0.189,0.0721,0.075 (inactive),0.189,-0.0994,0.215,-0.717 (inactive),-0.653 (inactive),-0.299 (inactive),0.84,0.597 (inactive),-0.269,0.283,0.598,-0.0512
COC(=O)[C@@]1(Cc2ccccc2)[C@H]2c3cc(C(=O)N4CCCC4)n(Cc4cc(F)cc5c4OCOC5)c3C[C@H]2CN1C(=O)c1ccccc1,0.752,-0.234,0.356,0.762,1.73,1.1,1.22,-0.223 (inactive),0.929,-0.0905,-0.149,1.33 (inactive),1.17 (inactive),0.509 (inactive),3.29,-0.542 (inactive),0.331,-0.584,0.924,0.115
